# Results filed as inconclusive are left out. The source made the active and inactive calls. Unless noted, cut-off not given; nearly all actives show AC50 up to about 26 µM.
# Tests used:
# [1] = tested on: Aerobactin synthetase IucA (Klebsiella pneumoniae); assay: inhibition of K. pneumoniae IucA enzyme – biochemical, Tocris library, absorbance (AID 1345561; call rule not given here;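 further: 100% = enzyme without compound and 0% = no enzyme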); details: purified IucA enzyme assay, absorbance (OD) read-out; stronger effect = lower value;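 tested at 8 µM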
# [2] = viability loss with induced miR-34 in A549 – imaging, A549 dox-inducible miR-34, nuclei and caspase counts, primary screen (AID 1347080;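 active means compounds whose cell count with miR-34 switched on is under 0.7 times the count with it off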); details: A549 miR-34 inducible, Hoechst nuclei count, 48 h
# [3] = galactose survival enhancers in mitochondrial complex I cybrids – cell-based, galactose medium, ATP luminescence, primary screen (AID 1645843;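 active means z-score of at least 1.8 in each of two replicates, scored against plate mean and spread of sample wells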;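 further: positive z means more ATP and so rescue of galactose-driven cybrid death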); details: complex I mutant cybrid cells, 72 h, stronger effect = higher value
# [4] = viability loss in pontine glioma line – cell-based, SU-DIPG-XVII, MIPE5.0, CellTiter-Glo, qHTS, dose response (AID 1347060); details: CellTiter-Glo ATP luminescence;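 on AC50: cells exposed to compound for 48 hours before viability readout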
# [5] = viability loss in pontine glioma line – cell-based, SU-DIPG-XIII, MIPE4.0, CellTiter-Glo, qHTS, dose response (AID 1347061; cut-off not given, nearly all actives have AC50 up to about 37 µM;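 further: cells exposed to compound for 48 hours before readout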); details: CellTiter-Glo ATP luminescence
# [6] = viability loss in pontine glioma line – cell-based, JHH-DIPG-1, MIPE4.0, CellTiter-Glo, qHTS, dose response (AID 1347062; cut-off not given, nearly all actives have AC50 up to about 27 µM;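 on AC50: cells exposed to compound for two days before readout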); details: JHH-DIPG-1 viability, CellTiter-Glo ATP luminescence
# [7] = viability loss in pontine glioma line – cell-based, SU-DIPG-IV, MIPE4.0, CellTiter-Glo, qHTS, dose response (AID 1347063; cut-off not given, nearly all actives have AC50 up to about 30 µM;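 further: compound exposure lasted 48 hours before the viability readout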); details: CellTiter-Glo ATP luminescence
# [8] = viability loss in pontine glioma line – cell-based, SU-DIPG-XIII, MIPE5.0, CellTiter-Glo, qHTS, dose response (AID 1347064; cut-off not given, nearly all actives have AC50 up to about 23 µM;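 on AC50: cells exposed to compound for 48 hours before the viability read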); details: CellTiter-Glo ATP luminescence
# [9] = viability loss in pontine glioma line – cell-based, SU-DIPG-XXV, MIPE5.0, CellTiter-Glo, qHTS, dose response (AID 1347065); details: CellTiter-Glo ATP luminescence;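 further: cells exposed to compound for 48 hours before ATP readout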
# [10] = growth inhibition of DIPG cells – cell-based, MIPE4.0 library, CellTiter-Glo luminescence, qHTS (AID 1347066; cut-off not given, nearly all actives have AC50 up to about 30 µM;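 further: cells exposed to compound for 48 hours before readout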); details: SU-DIPG-VI viability, CellTiter-Glo ATP luminescence
# [11] = JHH-DIPG-1 glioma cell viability, MIPE5.0 library, CellTiter-Glo luminescence, qHTS (AID 1347067); details: JHH-DIPG-1 glioma viability, CellTiter-Glo ATP luminescence;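 further: cells exposed to compound for 48 hours before readout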
# [12] = P. berghei load reduction in hepatocytes – cell-based, HepG2, luciferase luminescence, HepG2 viability, primary screen (AID 624349; in the data active means parasite load remaining mostly below about 12%, no sharp cut-off; inactive means mostly above about 10%;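 further: 100% = mean of DMSO negative control wells on the same plate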); details: P. berghei liver stage in HepG2, luciferase luminescence, concentration not given here; parasite load remaining: stronger effect = lower value; viability: measured here: HepG2 viability without parasites
# [13] = growth inhibition of DIPG cells – cell-based, MIPE5.0 library, qHTS (AID 1347068; cut-off not given, nearly all actives have IC50 up to about 30 µM;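 on IC50: cells exposed to compound for 48 hours before viability readout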); details: SU-DIPG-XXV viability
# [14] = stronger effect = lower value, cell number ratio, induced over uninduced
# [15] = measured here: relative caspase fold change +Dox/-Dox
# [16] = measured here: total cells with miR-34 induction, stronger effect = lower value
# [17] = measured here: total cells without miR-34 induction
smiles,measurement,setting,value
C=CC(=O)c1ccc2ccccc2c1,remaining activity,[1],118% (inactive)
same,fold change,[2]; [14],0.911 (inactive)
same,fold change,[2]; [15],1.23
same,cell count,[2]; [16],8570
same,cell count,[2]; [17],9410
same,z-score,[3],-0.58 (inactive)
CCCCCS(=O)(=O)CCCCCCCCCCn1c(-c2ccc(O)cc2)c(C)c2cc(O)ccc21,remaining activity,[1],96.6% (inactive)
same,fold change,[2]; [14],1.01 (inactive)
same,fold change,[2]; [15],0.732
same,cell count,[2]; [16],1420
same,cell count,[2]; [17],1410
same,z-score,[3],-0.685 (inactive)
CCCCCCCNS(=O)(=O)c1cccc2c(Cl)cccc12,remaining activity,[1],95% (inactive)
same,fold change,[2]; [14],0.865 (inactive)
same,fold change,[2]; [15],0.629
same,cell count,[2]; [16],8130
same,cell count,[2]; [17],9410
same,z-score,[3],-0.5 (inactive)
CCOc1cc2c(c(F)c1OCC)C(=N)N(CC(=O)c1cc(N3CCOCC3)c(OC)c(C(C)(C)C)c1)C2,AC50,[4],26300 nM (active)
same,AC50,[5],2350 nM (active)
same,AC50,[6],23500 nM (active)
same,AC50,[7],16600 nM (active)
same,AC50,[8],29500 nM (active)
same,AC50,[9],23500 nM (active)
same,AC50,[10],16600 nM (active)
same,AC50,[11],20900 nM (active)
NCC(=O)Nc1cncc(-c2nn3c(=O)cc(N4CCNCC4)nc3s2)c1,outcome,[4],inactive
O=C1NC(=O)c2cc(Nc3ccc(F)cc3)c(Nc3ccc(F)cc3)cc21,parasite load remaining,[12],41.4% (inactive)
same,viability,[12],70.7%
same,remaining activity,[1],103% (inactive)
same,fold change,[2]; [14],1.25 (inactive)
same,fold change,[2]; [15],0.934
same,cell count,[2]; [16],3220
same,cell count,[2]; [17],2570
same,z-score,[3],-0.645 (inactive)
COc1cccc2c(NCc3ccccc3)nc(-n3c(N)nc4ccccc43)nc12,AC50,[4],3720 nM (active)
same,outcome,[5],inactive
same,AC50,[6],9350 nM (active)
same,AC50,[7],3320 nM (active)
same,AC50,[8],3320 nM (active)
same,AC50,[9],2630 nM (active)
same,AC50,[10],2640 nM (active)
same,AC50,[11],2950 nM (active)
same,IC50,[13],2950 nM (active)
c1cc(CN2CCCNCCNCCCNCC2)ccc1CN1CCCNCCNCCCNCC1,outcome,[4],inactive
same,outcome,[5],inactive
same,outcome,[6],inactive
same,outcome,[7],inactive
same,outcome,[8],inactive
same,outcome,[9],inactive
same,outcome,[10],inactive
same,outcome,[11],inactive
same,outcome,[13],inactive
c1ccc(-c2n[nH]c3c2oc2ccccc23)cc1,parasite load remaining,[12],24.1% (inactive)
same,viability,[12],103%
same,remaining activity,[1],98.7% (inactive)
same,fold change,[2]; [14],0.891 (inactive)
same,fold change,[2]; [15],1.09
same,cell count,[2]; [16],6520
same,cell count,[2]; [17],7320
same,z-score,[3],0.045 (inactive)
NS(=O)(=O)c1ccc(NC(=S)N2CCN(C/C=C/c3ccccc3)CC2)cc1,outcome,[4],inactive
C=CC(=O)N1CCc2ccc(-n3c(=O)ccc4cnc5ccc(-c6cnn(C)c6)cc5c43)cc21,AC50,[4],229 nM (active)
same,AC50,[5],8330 nM (active)
same,AC50,[6],7430 nM (active)
same,AC50,[7],2350 nM (active)
same,AC50,[8],72.3 nM (active)
same,AC50,[9],144 nM (active)
same,AC50,[10],3720 nM (active)
same,AC50,[11],1150 nM (active)
CC(C)S(=O)(=O)c1ccc2nccc(Nc3ccc4scnc4c3)c2c1,AC50,[4],16600 nM (active)
COC(=O)C1=C(C)NC(c2ncc(F)cc2F)=N[C@H]1c1ccc(F)cc1Cl,AC50,[4],23500 nM (active)
COc1cccc2nc(-c3cccs3)nc(NN3C(=O)C=C(C)C3=O)c12,AC50,[4],833 nM (active)
same,AC50,[5],10500 nM (active)
same,AC50,[6],16600 nM (active)
same,AC50,[7],296 nM (active)
same,AC50,[8],2090 nM (active)
same,AC50,[9],1660 nM (active)
same,AC50,[10],3720 nM (active)
same,AC50,[11],2350 nM (active)
same,IC50,[13],7420 nM (active)
Nc1[nH]nc2nc3ccccc3nc12,parasite load remaining,[12],38.7% (inactive)
same,viability,[12],97.8%
same,remaining activity,[1],110% (inactive)
same,fold change,[2]; [14],0.889 (inactive)
same,fold change,[2]; [15],0.743
same,cell count,[2]; [16],7860
same,cell count,[2]; [17],8840
same,z-score,[3],-0.17 (inactive)
Nc1nc(-c2nn(Cc3ccccc3F)c3ncccc23)nc(N)c1N1CCOCC1,outcome,[4],inactive
same,outcome,[5],inactive
same,outcome,[6],inactive
same,outcome,[7],inactive
same,outcome,[8],inactive
same,outcome,[9],inactive
same,outcome,[10],inactive
same,outcome,[11],inactive
same,outcome,[13],inactive
COc1ccc(Nc2cc(-c3cnc(N)nc3)nc(N3CCOCC3)n2)cn1,AC50,[4],2950 nM (active)
same,AC50,[5],18700 nM (active)
same,AC50,[6],5900 nM (active)
same,AC50,[7],4690 nM (active)
same,AC50,[8],1660 nM (active)
same,AC50,[9],1320 nM (active)
same,AC50,[10],4180 nM (active)
N#CNC(=NCCCCCCOc1ccc(Cl)cc1)Nc1ccncc1,AC50,[4],29.5 nM (active)
same,AC50,[5],4.69 nM (active)
same,AC50,[6],1.32 nM (active)
same,AC50,[7],4.69 nM (active)
same,AC50,[8],8.33 nM (active)
same,AC50,[9],13.2 nM (active)
same,AC50,[10],5.26 nM (active)
same,AC50,[11],14.8 nM (active)
COc1ccc(OC)c2c(=S)c3ccccc3[nH]c12,parasite load remaining,[12],32.4% (inactive)
same,viability,[12],149%
same,remaining activity,[1],86.6% (inactive)
same,fold change,[2]; [14],0.958 (inactive)
same,fold change,[2]; [15],1.3
same,cell count,[2]; [16],8120
same,cell count,[2]; [17],8480
same,z-score,[3],0.325 (inactive)
CN(C(=O)CNC(=O)/C=C/c1cccc(Cl)c1)C1CCS(=O)(=O)CC1,AC50,[4],1050 nM (active)
CCOC(=O)C12CC1/C(=N\O)c1ccccc1O2 (stereo unspecified),remaining activity,[1],109% (inactive)
same,fold change,[2]; [14],0.923 (inactive)
same,fold change,[2]; [15],1.17
same,cell count,[2]; [16],8510
same,cell count,[2]; [17],9220
same,z-score,[3],-0.07 (inactive)
CN(C)c1ccc2cc(C(=O)N[C@@H](CCCN=C(N)CCl)C(=O)NCc3ccccc3)ccc2c1,AC50,[4],8330 nM (active)
same,AC50,[5],16600 nM (active)
same,AC50,[6],13200 nM (active)
same,AC50,[7],7430 nM (active)
same,AC50,[8],2630 nM (active)
same,AC50,[9],9340 nM (active)
same,AC50,[10],16600 nM (active)
same,AC50,[11],8330 nM (active)
CC[C@@]1(O)C(=O)OCc2c1cc1n(c2=O)Cc2c-1nc1cc(F)c(C)c3c1c2[C@@H](N)CC3,AC50,[4],2.35 nM (active)
C[C@@]12O[C@@H](C[C@]1(O)CO)n1c3ccccc3c3c4c(c5c6ccccc6n2c5c31)CNC4=O,AC50,[4],2950 nM (active)
same,AC50,[5],4690 nM (active)
same,AC50,[6],2960 nM (active)
same,AC50,[7],8330 nM (active)
same,AC50,[8],1320 nM (active)
same,AC50,[9],186 nM (active)
same,AC50,[10],8330 nM (active)
same,AC50,[11],1860 nM (active)
same,IC50,[13],2630 nM (active)

# Reference: PubChem BioAssay
